NOD2-RIPK2 inh: NOD2-RIPK2 binding disruptors in cells, primary screen, fluorescence, CHO cells, BLA complementation; inhibition, % at 4.98 µM; 0.38% of 360,000 active; Receptor-interacting serine/threonine-protein kinase 2 (Homo sapiens), O43353; CCF4 ratio; in the data active = inhibition above about 21%;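 also: 0% = vehicle only and 100% = reference blocker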
TLR4-MyD88 BLA: inhibitors of TLR4-MyD88 association in cells, primary screen, cell-based, HeLa CL3-4, BLA complementation, FRET ratio; Toll-like receptor 4 (Homo sapiens) + Myeloid differentiation primary response protein …; AID 861, 2007; 0.18% of 200,000 active; HeLa CL3-4 TLR4/MyD88 BLA complementation; inhibition, % at 8.4 µM; in the data active = inhibition above about 25%;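 also: 0% = vehicle and 100% = reference inhibitor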
Target sequence (O00206 whole entry, looked up): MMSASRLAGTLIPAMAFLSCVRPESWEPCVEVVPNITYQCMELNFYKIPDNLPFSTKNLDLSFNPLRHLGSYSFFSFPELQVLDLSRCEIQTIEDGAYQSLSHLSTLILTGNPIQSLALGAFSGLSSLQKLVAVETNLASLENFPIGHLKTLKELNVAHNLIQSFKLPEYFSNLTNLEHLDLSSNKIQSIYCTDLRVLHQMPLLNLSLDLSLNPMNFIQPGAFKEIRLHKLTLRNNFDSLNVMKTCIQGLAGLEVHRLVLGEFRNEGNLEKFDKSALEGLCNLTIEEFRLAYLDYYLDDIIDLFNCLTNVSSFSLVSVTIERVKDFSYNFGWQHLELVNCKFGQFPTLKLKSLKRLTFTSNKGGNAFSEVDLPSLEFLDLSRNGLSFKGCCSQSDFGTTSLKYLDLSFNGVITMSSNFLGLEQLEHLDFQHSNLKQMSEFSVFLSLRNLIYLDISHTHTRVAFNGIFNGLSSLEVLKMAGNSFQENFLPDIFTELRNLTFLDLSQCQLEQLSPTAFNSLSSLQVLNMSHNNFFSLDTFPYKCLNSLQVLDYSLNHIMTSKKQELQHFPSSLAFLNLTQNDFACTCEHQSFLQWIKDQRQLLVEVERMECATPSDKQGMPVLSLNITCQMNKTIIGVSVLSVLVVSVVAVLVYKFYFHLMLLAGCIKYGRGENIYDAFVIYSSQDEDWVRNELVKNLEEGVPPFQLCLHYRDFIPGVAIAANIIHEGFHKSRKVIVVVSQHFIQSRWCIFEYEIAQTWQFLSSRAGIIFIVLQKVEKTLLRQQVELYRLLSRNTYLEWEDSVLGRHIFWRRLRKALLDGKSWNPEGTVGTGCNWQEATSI
Target sequence (Q99836 whole entry, looked up): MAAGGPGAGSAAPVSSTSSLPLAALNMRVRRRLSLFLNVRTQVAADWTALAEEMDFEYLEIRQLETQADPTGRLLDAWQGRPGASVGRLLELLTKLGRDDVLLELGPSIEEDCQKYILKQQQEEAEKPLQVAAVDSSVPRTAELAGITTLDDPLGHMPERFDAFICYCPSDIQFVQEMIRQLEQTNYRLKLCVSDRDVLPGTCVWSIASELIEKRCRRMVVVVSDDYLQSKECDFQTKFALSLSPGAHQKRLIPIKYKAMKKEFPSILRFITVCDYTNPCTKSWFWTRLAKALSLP
TLR9-MyD88 block: inhibitors of TLR9-MyD88 association in cells, primary screen, cell-based, CHO, BLA complementation, fluorescence; CCF4 FRET ratio; 0.21% of 340,000 active; inhibition, % at 4.98 µM; Toll-like receptor 9 (Homo sapiens) + Myeloid differentiation primary response protein …; AID 504734, 2011;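 active = inhibition above the mean over all tested compounds plus 3 SD, cut at about 21% in these data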;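 also: 0% = DMSO only wells and 100% = clavulanate BLA inhibitor control wells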
ABCB6 inh MLPCN: ABCB6 transporter inhibitors, primary screen, K562-ABCB6 cells, flow cytometry, MLPCN library; K562-ABCB6 porphyrin accumulation, 1 h; hits give low values; AID 602162, 2011; fluorescence ratio to DMSO, % at 10 µM; 0.19% of 360,000 active;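 active = fluorescence ratio to DMSO below 75%, the collection mean minus 3 SD; inconclusive = too few cells collected in the well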;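 also: signal is porphyrin accumulated inside mitochondria; 100% equals median channel fluorescence of DMSO control wells; lower ratio means ABCB6 inhibition with less porphyrin fluorescence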
Myeloid diff 2: induction of myeloid progenitor differentiation, primary screen, cell-based, flow cytometry, MLPCN library; ER-HoxA9 myeloid progenitors, lysozyme-GFP differentiation; calls only at 10 µM; 1% of 360,000 active;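 active = normalized GFP-positive differentiation at or above the plate's own cutoff, the solvent-only control mean plus 3 SD; inconclusive = no clear call, values can overlap the other calls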;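 also: cells exposed to compound for four days before flow analysis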
Myeloid diff CP1: inducers of myeloid progenitor differentiation, confirmation, cell-based, GFP/Mac1 flow cytometry, cherry pick 01 | shares compounds with Myeloid diff 2 | ER-HoxA9 myeloid progenitors, GFP/Mac1 double-positive flow | calls only | 2% of 2,300 active | AID 651706, 2012;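 active = share of green or green-and-red cells above 9 and 9% in run 1 or 4 and 3% in run 2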
GFP autofluor: compound fluorescence in myeloid differentiation counter-screen; shares compounds with Myeloid diff 2; ER-HoxA9 myeloid progenitors, no estrogen, GFP autofluorescence flow cytometry; vehicle wells 0%, positive control 100%; fluorescence response, % (concentration not given with the values); 7.4% of 2,300 active; AID 651707;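 active = over 5% cells positive for green fluorescent reporter, or over 2% positive for both it and APC stain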;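 also: range taken on the double positive population between DMSO and positive control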
* hit, by the source's call; i = inactive; ? = inconclusive; nt = no result shown; + = active, no number. Compounds with a hit are over-represented: about 1.7% of the library has one in this group of screens.

SMILES	NOD2-RIPK2 inh	TLR4-MyD88 BLA	TLR9-MyD88 block	ABCB6 inh MLPCN	Myeloid diff 2	Myeloid diff CP1	GFP autofluor
O=S(=O)(Nc1ccc2c3c(cccc13)CC2)c1ccc(F)cc1	5	-13	-19	110	i	nt	nt
O=C(Nc1ccc2[nH]c(=O)[nH]c2c1)c1c(F)c(F)c(F)c(F)c1F	1	0	-9	102	i	nt	nt
CCN(C(=O)COc1cc(=O)n(CC)c2ccccc12)c1cc(Cl)ccc1OC	9	-8	-1	95	i	i	17*
N#Cc1c(N)n(CCNC(=O)c2ccccc2)c2nc3ccccc3nc12	-3	-6	-5	100	i	nt	nt
O=C(CCCN1C(=O)C(=Cc2ccc3c(c2)OCO3)SC1=S)Nc1ccc(C(=O)O)c(O)c1	-20	nt	nt	103	i	i	0
N#CC1CC(c2ccccc2)Nc2cc(Cl)ccc2N1 (centres undefined)	-9	nt	11	96	i	nt	nt
COC(=O)c1ccccc1N1C(=O)C2C(C1=O)C1C=CC2C12CC2 (centres undefined)	2	4	0	103	+	i	94*
Cc1nc(NC(=O)c2ccc(Br)s2)sc1C(=O)N(C)C	-12	-4	0	103	i	i	0
COC(=O)c1ccc(COc2cc(C)ccc2C)o1	-14	nt	7	91	i	nt	nt
Cc1ccc(C(=O)COC(=O)[C@@H](NC(=O)c2ccco2)C(C)C)s1	-3	nt	7	101	+	i	0
O=C(CCCOc1ccc(Cl)cc1Cl)NCCCn1ccnc1	-10	10	-6	97	i	nt	nt
COc1cccc(CC(=O)OCC(=O)NC(C)c2ccc(F)cc2)c1 (centres undefined)	-6	nt	-12	109	i	nt	nt
N#Cc1ccc(C#Cc2ccc3oc4ccccc4c(=O)c3c2)cc1	-1	nt	4	96	i	nt	nt
CCc1nc2ccccc2c(C(=O)NCc2ccccc2)c1C	4	2	-3	98	i	i	0
Cc1cc(C)n2nc(SCc3ccc(F)cc3Cl)nc2n1	-3	nt	2	91	i	nt	nt
O=C(N[C@@H](Cc1ccccc1)C(=O)N1CCN(S(=O)(=O)c2ccc(F)cc2)CC1)c1ccco1	13	nt	7	96	i	nt	nt
CCn1c(O)c(N=NC(=O)CNC(=O)c2cccnc2)c2ccccc21	-8	nt	-7	101	i	nt	nt
CCOC(=O)c1ccc(NC(=O)CN2CCc3ccccc3C2)cc1	-4	1	-3	92	i	i	2
COc1ccc(C(=O)CSc2ncnc3nc[nH]c23)cc1	0	nt	2	99	+	i	0
c1ccc(COc2ccc(-c3cc4nc(NCCCn5ccnc5)ccn4n3)cc2)cc1	7	nt	nt	98	i	i	0
Cc1ccccc1OCC(O)COc1ccccc1C	-7	nt	0	98	i	nt	nt
CC(C)(C)OC(=O)N(CCc1ccccc1)Cc1ccccc1OCc1cccc(NC(=O)C2CCCC2)c1	1	nt	-10	101	i	nt	nt
O=C(NCc1ccco1)c1ccc2c(=O)n(-c3ccccc3)c(=O)n(Cc3cccc(F)c3)c2c1	3	4	6	95	+	i	0
CC(OC(=O)/C=C/c1ccc2ccccc2n1)C(=O)Nc1ccc(S(N)(=O)=O)cc1 (centres undefined)	2	nt	0	99	i	i	0
O=C(c1cc2c(s1)-c1ccccc1OC2)N1CCCC1	15	-14	-4	102	i	i	0
SMILES	NOD2-RIPK2 inh	TLR4-MyD88 BLA	TLR9-MyD88 block	ABCB6 inh MLPCN	Myeloid diff 2	Myeloid diff CP1	GFP autofluor
C(=C\c1ccc2ccccc2n1)/c1ccccc1	-3	nt	3	98	i	nt	nt
CC(=O)c1ccc(NC(=O)c2ccc([N+](=O)[O-])o2)cc1	15	nt	8	97	?	nt	nt
O=C(c1ccc([N+](=O)[O-])o1)N1CCN(c2nc3ccc(F)cc3s2)CC1	-2	nt	4	101	i	i	0
O=C(Nc1cccnc1)c1ccc([N+](=O)[O-])o1	-1	nt	9	100	nt	nt	nt
O=C(O)c1cccc(N2C(=O)C=CC2=O)c1	-11	nt	-2	95	i	nt	nt
O=C1CCC[C@@H]2C=C[C@H](c3ccc(Br)cc3)[C@H]3CCN1[C@@H]32	0	nt	nt	91	i	nt	nt
CC(C)(C)c1ccc(CN2N=C(/C=C/c3ccccc3)CCC2=O)cc1	-4	14	-9	96	i	nt	nt
O=C(O)C1CCCN1c1ncnc2c1oc1ccccc12 (centres undefined)	9	11	1	105	+	i	6.6*
CCN(CC)c1ccc(/C=C2\CCC(/C=N/NC(=O)c3ccc(=O)n(C)c3)=C2N2CCOCC2)cc1	14	1	12	503	+	i	98*
Cc1ccc2nc(SCC(=O)N3N=C(c4cccs4)CC3c3ccc(F)cc3)nc(=O)n2c1 (centres undefined)	-8	nt	-4	100	i	nt	nt
O=C(CSc1nnnn1-c1ccccc1)NCC1(N2CCOCC2)CCCCC1	-13	nt	-8	114	i	i	3
C[C@H]1CN([C@@H](C)CO)C(=O)CCCn2cc(nn2)CO[C@@H]1CN(C)S(=O)(=O)c1ccc(C#N)cc1	-7	nt	-2	101	i	nt	nt
CC(C)C/C=C1\CCc2c([nH]c3ccccc23)C1=O	-13	-1	3	101	i	nt	nt
O=C(NC1CC1)c1ccc2nc([C@@H]3O[C@H](CO)[C@H](O)[C@H](O)[C@H]3O)[nH]c2c1	2	nt	nt	96	i	nt	nt
COc1ccc(-c2cc(C(=O)NCc3ccc(Cl)cc3)no2)cc1OC	2	-1	1	93	i	nt	nt
Cc1cc(C(=O)NC2CCCc3c2cnn3-c2cccc(C)c2C)n(C)n1 (centres undefined)	-13	nt	-7	100	+	i	0
CC1(C)CNC(=O)C=C(c2ccccc2)C1	2	-4	-5	99	+	i	0
CCOC(=O)C1(CCOc2ccccc2)CCN(Cc2cccc(OC)c2)CC1	2	nt	0	99	+	i	0
O=C(COC(=O)c1cc(S(=O)(=O)N2CCOCC2)ccc1F)c1ccc[nH]1	9	11	-2	100	i	nt	nt
CC1CC(C)(C)NC(=S)N1CCCC(=O)NCc1ccccc1 (centres undefined)	-13	5	-15	100	i	i	0
CCOC(=O)Cn1nnnc1CN(Cc1cccs1)Cc1cc2cc(C)ccc2[nH]c1=O	-3	2	-9	98	i	nt	nt

Compound activity: PubChem, several laboratories
